# Assay results: PubChem BioAssay AID434970 (Sanford-Burnham Center for Chemical Genomics, 2010)
# The campaign covered roughly 11,000 compounds. About 310 (2.8%) were called active. Rule as the data show it: active = activity change below about -85%; inactive = the rest. Many of the other results were omitted from the sample, so actives are more common in it than they were.
# Tested on: intestinal alkaline phosphatase [Mus musculus]
# Experiment: mouse intestinal phosphatase enzyme activation – biochemical, luminescence, single concentration, confirmation (AID 434970)
# Settings: purified mouse IAP, CDP-Star luminescence, 30 min, at 10 µM; activation factor: measured here: IAP activation factor, stronger effect = higher value; activity change, negative = activation: stronger effect = lower value
SMILES,activation factor,"activity change, negative = activation"
O=C(C1CCCN1C(=O)c1cccs1)N1CCN(Cc2ccc3c(c2)OCO3)CC1 (configuration not stated),0.924,7.55% (inactive)
O=C(CN1C(=O)C2CC=CCC2C1=O)Nc1ccc(S(=O)(=O)NC2=NCCCCC2)cc1 (configuration not stated),0.903,9.65% (inactive)
CN(C)S(=O)(=O)n1cnc(-c2ccccc2)c1-c1ccccc1,1.06,-5.85% (inactive)
CC(=O)NCC(=O)N(c1c(C)n(C)n(-c2ccccc2)c1=O)C1(C(=O)NC2CCCC2)CCCCC1,0.98,2.05% (inactive)
COc1cc(CNc2ncnc3c2[nH]c2ccc(C)cc23)cc(OC)c1,2.97,-197% (active)
C#CCOCCOCCOCCNc1nc(N2CCN(C(=O)CCCCCCCCCCNC(=O)Cn3cc(CCCCCN)nn3)CC2)nc(N2CCN(C(=O)CCCCCCCCCCNC(=O)[C@H](CO)n3cc(CCCSC)nn3)CC2)n1,2.53,-153% (active)
Cn1c(C(=O)NCc2ccccc2)cc2oc3ccccc3c21,1.14,-14.4% (inactive)
CCn1c(CC(=O)Nc2ccc(C)cc2)nnc1SCC(=O)NCc1ccccc1,1,-0.4% (inactive)
O=C1c2cccc3c(N4CCCCC4)ccc(c23)C(=O)N1CCO,1.18,-17.9% (inactive)
NC(=O)CSCc1cccc(Br)c1,1.01,-0.9% (inactive)
COC(=O)c1ccccc1NC(=O)CN(CCc1ccccc1)S(C)(=O)=O,1.04,-3.75% (inactive)
CC1CN(c2nc3c(c(=O)n(Cc4ccc(Cl)c(Cl)c4)c(=O)n3C)n2C)CC(C)O1 (configuration not stated),1.01,-0.8% (inactive)
COc1cccc(NC(=O)Nc2ccc(C(C)(C)C)cc2)c1,2.18,-118% (active)
CC(C)(C)c1ccc(OCC(=O)NCc2ccco2)c(Br)c1,0.869,13.1% (inactive)
O=P(OC1CCS(=O)(=O)C1)(c1ccccc1)c1ccccc1 (configuration not stated),0.921,7.85% (inactive)
C1=C[C@H]2CC[C@@H]1N(c1ccccc1)O2,0.976,2.4% (inactive)
CCOc1ccc(C2C(C#N)=C(N)N(c3sc4c(c3C#N)CCCC4)C3=C2C(=O)CCC3)cc1 (configuration not stated),0.903,9.65% (inactive)
COc1cc(OC)c2c(-c3cccc(-c4ccc(OC(F)(F)F)cc4)c3)cc(=O)oc2c1,0.834,16.6% (inactive)
CCN([C@H](CO)CC(C)C)S(=O)(=O)c1ccccc1,1.09,-8.75% (inactive)

SMILES,activation factor,"activity change, negative = activation"
NCCCCCc1nnc(SCC(=O)c2ccc(Cl)cc2)o1,1.08,-7.9% (inactive)
CCOC(=O)/C=C(\C)Nc1cc(C)nn1-c1ccccc1,1.04,-4.05% (inactive)
COc1ccc(Cl)cc1NC(=O)C1CCCO1 (configuration not stated),0.924,7.6% (inactive)
O=C(CSc1nnc(-c2cccs2)n1-c1cccc(Cl)c1)c1cccc2c1OCCO2,0.901,9.9% (inactive)
Cc1cccc(-n2nnc(C(=O)NC3CCCc4ccccc43)c2N)c1 (configuration not stated),1.01,-1.4% (inactive)
O=C(Nc1ccc(Cl)cc1)Nc1ccc(N2CCOCC2)cc1,1.17,-16.9% (inactive)
C#CCOCCOCCOCCNc1nc(N2CCN(C(=O)CCCCCCCCCCNC(=O)[C@H]([C@@H](C)CC)n3cc(CCCCN=C(N)N)nn3)CC2)nc(N2CCN(C(=O)CCCCCCCCCCNC(=O)[C@H]([C@@H](C)CC)n3cc(CCCCN=C(N)N)nn3)CC2)n1,22.7,-2170% (active)
CCOc1ccc(Br)cc1S(=O)(=O)Nc1ccccc1N1CCOCC1,0.919,8.1% (inactive)
Cc1ccc(C(=O)NC(Cc2ccc(C(C)(C)C)cc2)C(=O)O)cc1 (configuration not stated),1.03,-3.5% (inactive)
CCN(CC)S(=O)(=O)c1ccc(Cl)c(C(=O)Oc2cccnc2)c1,0.919,8.05% (inactive)
CN=C1N(C)C[C@@H]2[C@@H]3C(=O)N(Cc4ccccc4)C(=O)[C@@H]3[C@](Cc3ccccc3)(C(=O)OC)N12,1.16,-16.1% (inactive)
COc1ccc(C2CC(c3ccccc3C(F)(F)F)=NN2c2ccc(S(N)(=O)=O)cc2)cc1 (configuration not stated),2.21,-121% (active)
Cc1cc(C)cc(NC(=O)NCc2c(-c3ccccc3)noc2C)c1,2.73,-173% (active)
O=C(NC1CCCC1)C(c1ccc(F)cc1)N(Cc1ccc(F)cc1)C(=O)c1ccn[nH]1 (configuration not stated),2.05,-105% (active)
COc1cc(NC(=O)C2CCCN(c3ncccn3)C2)cc(OC)c1 (configuration not stated),1.11,-10.6% (inactive)
CCn1c(CNc2nc3ccccc3n2C(C)C)nc2ccccc21,1.97,-97.3% (active)
O=C(COc1ccccc1Cl)OCC(=O)N1CCN(S(=O)(=O)c2ccccc2)CC1,0.883,11.7% (inactive)
COc1cccc(NC(=O)COC(=O)c2cc(S(=O)(=O)N3CCOCC3)ccc2C)c1,0.964,3.65% (inactive)
COc1cccc(-c2csc(N3CCN(C(=O)Nc4ccc(F)cc4)CC3)n2)c1,1.33,-32.7% (inactive)

SMILES,activation factor,"activity change, negative = activation"
O=C(CSc1ncn[nH]1)NCCc1ccccc1,1.1,-10.3% (inactive)
O=C(NCC1CC1(Cl)Cl)Nc1ccc(Cl)c(Cl)c1 (configuration not stated),2.53,-153% (active)
C#CCOCCOCCOCCNc1nc(N2CCN(C(=O)[C@H](Cc3cc4ccccc4[nH]3)n3cc([C@@H](N)CC(C)C)nn3)CC2)nc(N2CCN(C(=O)[C@H](Cc3cc4ccccc4[nH]3)n3cc([C@@H](N)CC(C)C)nn3)CC2)n1,1.61,-60.9% (inactive)
Cc1cc(NC(=O)CSc2ccc(-c3ccccc3)nn2)no1,0.978,2.15% (inactive)
CCOc1ccccc1NC(=O)C1CCCN(C(=O)Nc2ccccc2)C1 (configuration not stated),0.961,3.9% (inactive)
Cc1cccc(NC(=O)NC2CCCc3ccccc32)c1 (configuration not stated),3.36,-236% (active)
Cc1ccccc1N(CC(=O)N1CCN(c2ccccc2)CC1)S(C)(=O)=O,0.932,6.8% (inactive)
COC(=O)c1ccc(NC(=O)Nc2ccc(F)c(Cl)c2)cc1,1.86,-86.3% (inactive)
COc1cccc(C(=O)NC2CC3CCCC(C2)N3CC(=O)Nc2ccc(N(C)C)cc2)c1 (configuration not stated),0.99,1% (inactive)
COc1ccc(-c2noc(CCCC(=O)NCCc3ccccc3)n2)cc1OC,0.998,0.25% (inactive)
O=C(Nc1cccc(Cl)c1)Nc1nc(-c2ccccc2)cs1,2.16,-116% (active)
Cc1cc(C)cc(NC(=S)NCCN(C2CCCCC2)C2CCCC2)c1,1.28,-28.3% (inactive)
C[C@H](CO)N1C[C@H](C)[C@@H](CN(C)S(=O)(=O)c2cccs2)Oc2ccc(NC(=O)Nc3ccc4c(c3)OCO4)cc2C1=O,1.88,-87.5% (inactive)
COc1ccc(NC(=S)Nc2cccc(S(=O)(=O)N3CCCCC3)c2)cc1,1.01,-1.4% (inactive)
COC(=O)[C@@]1(C)[C@H]2C(=O)N(C)C(=O)[C@H]2[C@H]2CN=C(SCc3ccc(Cl)cc3)N21,1.1,-9.6% (inactive)
CCOC(=O)C1=C(C)N(C[C@@H]2CC[C@@H](Cc3ccc(-c4ccccc4)cc3)O2)C(=O)NC1c1ccc(C(F)(F)F)cc1 (some centres not stated),0.924,7.6% (inactive)
COc1cccc(-n2c(SCC(=O)Nc3nccs3)nnc2-c2ccoc2C)c1,0.982,1.8% (inactive)
COc1ccc(C(=O)NCC(C)C)c(OC)c1,0.893,10.7% (inactive)
